PubChem BioAssay
The source made the active and inactive calls.

Experiments:
[1] = E. coli DRC41 culture turbidity changes, primary screen, E. coli filamentation inducer project, strain DRC41, OD650, 48 h (AID 1152);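 further: E. coli MC1000 strain DRC41 lacking acrAB efflux pump and sulA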; settings: E. coli DRC41 (acrAB sulA), higher = more signal, called active from +8 up or from −8 down
[2] = small-molecule binders of probe aLefty1, primary screen, biochemical, small-molecule microarray, 635/667 nm fluorescence (AID 1153); settings: higher = more signal;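 further: score merges spot fluorescence with signal-to-noise ratio from the scanned slide images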
[3] = PSAC antagonists in infected red cells, primary screen, cell-based, P. falciparum Indochina, OD700, 1 h (AID 1154); settings: P. falciparum Indochina infected RBC osmotic lysis, higher = more signal, called active from +8 up or from −8 down
[4] = PSAC antagonists in infected red cells, primary screen, cell-based, P. falciparum Indochina, OD700, 2 h (AID 1155);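 further: lysis reports solute entry through the parasite surface anion channel PSAC; channel blockers reduce lysis of infected cells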; settings: P. falciparum Indochina infected erythrocytes, osmotic lysis OD700; higher = more signal, called active from +8 up or from −8 down
[5] = osmotic lysis modulators in infected erythrocytes, primary screen, PSAC antagonist project, cell-based, P. falciparum Indochina, OD700, 3 h (AID 1156); settings: higher = more signal, called active from +8 up or from −8 down
[6] = PSAC antagonists in infected red cells, primary screen, cell-based, P. falciparum Indochina, OD700, 18 h (AID 1157); settings: P. falciparum Indochina infected erythrocytes, osmotic lysis OD700, 18 h; higher = more signal, called active from +8 up or from −8 down
[7] = modulators of S6 phosphorylation in cells, primary screen, cell-based, A549, cytoblot, luminescence, serum-stimulated (AID 1158); settings: A549 phospho-S6 cytoblot, 5 h, higher = more signal;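 further: serum-stimulated A549 lung adenocarcinoma cells; signal is phosphorylated S6 detected by cytoblot immunostaining with HRP secondary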
[8] = target: NADPH oxidase 2 (Homo sapiens) (UniProt P04839); test: NOX2-dependent H2O2 signal modulators, primary screen, NOX inhibitor project, cell-based, HEK293-NOX2, PMA-stimulated, Amplex Red fluorescence (AID 1159); settings: 45 min, higher = more signal, called active from +8 up or from −8 down; further: test concentration not given here
[9] = target: NADPH oxidase 4 (Homo sapiens) (UniProt Q9NPH5); test: NOX4-dependent H2O2 signal modulators, primary screen, NOX inhibitor project, cell-based, HEK293-NOX4, tetracycline-induced, Amplex Red fluorescence (AID 1160); settings: 45 min, higher = more signal, called active from +8 up or from −8 down
[10] = target: NADPH oxidase 5 (Homo sapiens) (UniProt Q96PH1); test: NOX5-dependent H2O2 signal modulators, primary screen, NOX inhibitor project, cell-based, HEK293-NOX5, Amplex Red fluorescence (AID 1161); settings: HEK293-NOX5, ionomycin, 45 min, higher = more signal
[11] = A549 cell viability effects, profiling panel, calcein-AM fluorescence, 48 h, basal (AID 1162); settings: higher = more signal; further: test concentration not given here
[12] = adipocyte viability effects, profiling panel, cell-based, 3T3-L1 adipocytes, calcein-AM fluorescence, 48 h, basal (AID 1163); settings: 3T3-L1 adipocytes viability, higher = more signal; further: test concentration not given here
[13] = HepG2 cell viability effects, profiling panel, calcein-AM fluorescence, 48 h, basal (AID 1164); settings: higher = more signal; further: test concentration not given here
[14] = MM1S cell viability effects, profiling panel, calcein-AM fluorescence, 48 h, basal (AID 1165); settings: higher = more signal;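 further: viability of MM1S multiple myeloma cells under basal unstimulated conditions; test concentration not given here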
[15] = basal RPMI8226 viability, no added stimulus, profiling panel, cell-based, calcein-AM fluorescence, 48 h, PK04 Diversity Set (AID 1166); settings: RPMI8226 myeloma viability, higher = more signal;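 further: cells grown under basal conditions without added stimulus; test concentration not given here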
[16] = basal HepG2 mitochondrial membrane potential changes, profiling panel, cell-based, JC-1 fluorescence, 24 h, 100 nL compound (AID 1167); settings: higher = more signal; further: test concentration not given here
[17] = basal 3T3-L1 adipocyte mitochondrial potential changes, profiling panel, cell-based, JC-1 fluorescence, 3T3-L1 adipocytes, 24 h, 100 nL compound (AID 1168); settings: JC-1 mitochondrial fluorescence, higher = more signal, called active from +8 up or from −8 down; further: test concentration not given here
[18] = basal RPMI8226 mitochondrial membrane potential changes, profiling panel, cell-based, JC-1 fluorescence, 24 h, 100 nL compound (AID 1169); settings: RPMI8226 myeloma, JC-1 mitochondrial potential fluorescence, higher = more signal; further: test concentration not given here
[19] = basal MM1S mitochondrial membrane potential changes, profiling panel, cell-based, JC-1 fluorescence, 24 h, 100 nL compound (AID 1170); settings: higher = more signal; further: test concentration not given here
[20] = A549 lung cancer cell viability effects, profiling panel, resazurin fluorescence, 24 h, PK04 Diversity Set (AID 1171); settings: higher = more signal, called active from +8 up or from −8 down; further: test concentration not given here

Chain of NADPH oxidase 5 (Homo sapiens) (Q96PH1 whole entry, looked up): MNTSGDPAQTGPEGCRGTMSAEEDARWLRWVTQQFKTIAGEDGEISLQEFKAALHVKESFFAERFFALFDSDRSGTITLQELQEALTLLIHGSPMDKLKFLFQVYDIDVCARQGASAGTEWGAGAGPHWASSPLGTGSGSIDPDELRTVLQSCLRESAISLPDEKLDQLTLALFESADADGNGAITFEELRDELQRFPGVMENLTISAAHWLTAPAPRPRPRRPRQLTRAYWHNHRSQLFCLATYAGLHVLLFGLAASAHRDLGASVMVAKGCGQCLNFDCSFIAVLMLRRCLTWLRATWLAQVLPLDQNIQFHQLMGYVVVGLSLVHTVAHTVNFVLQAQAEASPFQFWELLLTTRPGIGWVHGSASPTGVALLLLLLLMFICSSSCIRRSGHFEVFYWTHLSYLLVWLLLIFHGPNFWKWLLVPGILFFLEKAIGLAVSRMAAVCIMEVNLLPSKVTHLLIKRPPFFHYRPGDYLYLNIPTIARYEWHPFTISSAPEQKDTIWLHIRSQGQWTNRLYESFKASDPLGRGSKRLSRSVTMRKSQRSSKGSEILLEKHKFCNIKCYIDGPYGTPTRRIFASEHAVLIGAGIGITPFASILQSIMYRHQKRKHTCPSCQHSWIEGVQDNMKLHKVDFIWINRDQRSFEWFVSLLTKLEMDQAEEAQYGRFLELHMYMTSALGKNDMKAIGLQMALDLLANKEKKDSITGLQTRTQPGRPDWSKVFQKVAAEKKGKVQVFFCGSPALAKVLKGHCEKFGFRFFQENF
Chain of NADPH oxidase 2 (Homo sapiens) (P04839 whole entry, looked up): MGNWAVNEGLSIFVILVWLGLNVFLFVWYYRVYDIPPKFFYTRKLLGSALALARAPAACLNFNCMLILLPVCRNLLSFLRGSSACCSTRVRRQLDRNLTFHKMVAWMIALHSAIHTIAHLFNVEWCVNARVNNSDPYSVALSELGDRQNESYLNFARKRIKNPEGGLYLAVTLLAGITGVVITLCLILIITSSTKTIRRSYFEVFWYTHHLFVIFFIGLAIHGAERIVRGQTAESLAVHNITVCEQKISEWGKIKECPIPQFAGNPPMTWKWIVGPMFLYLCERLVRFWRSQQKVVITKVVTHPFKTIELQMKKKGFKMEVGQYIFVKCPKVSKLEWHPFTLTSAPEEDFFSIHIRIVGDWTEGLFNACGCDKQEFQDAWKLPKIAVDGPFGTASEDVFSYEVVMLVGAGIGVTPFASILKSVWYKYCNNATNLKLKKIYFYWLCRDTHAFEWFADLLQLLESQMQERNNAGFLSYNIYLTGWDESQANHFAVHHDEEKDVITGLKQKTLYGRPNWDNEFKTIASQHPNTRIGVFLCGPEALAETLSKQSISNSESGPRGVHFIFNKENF
Chain of NADPH oxidase 4 (Homo sapiens) (Q9NPH5 whole entry, looked up): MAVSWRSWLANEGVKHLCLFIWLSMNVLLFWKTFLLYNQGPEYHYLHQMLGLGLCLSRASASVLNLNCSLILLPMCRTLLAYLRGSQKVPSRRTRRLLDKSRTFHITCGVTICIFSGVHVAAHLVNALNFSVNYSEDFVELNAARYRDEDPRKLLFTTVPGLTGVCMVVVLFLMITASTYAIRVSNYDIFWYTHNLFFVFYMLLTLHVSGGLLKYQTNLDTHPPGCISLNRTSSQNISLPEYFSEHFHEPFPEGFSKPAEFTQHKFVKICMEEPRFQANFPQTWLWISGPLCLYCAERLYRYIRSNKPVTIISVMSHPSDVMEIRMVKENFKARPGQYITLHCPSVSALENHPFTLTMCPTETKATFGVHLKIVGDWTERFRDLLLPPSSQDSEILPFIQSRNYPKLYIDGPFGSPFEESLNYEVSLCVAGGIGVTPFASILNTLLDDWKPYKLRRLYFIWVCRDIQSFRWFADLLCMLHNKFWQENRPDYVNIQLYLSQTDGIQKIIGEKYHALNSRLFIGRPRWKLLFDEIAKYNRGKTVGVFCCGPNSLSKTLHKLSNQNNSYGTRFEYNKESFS

| SMILES | z-score [1] | composite z-score [2] | z-score [3] | z-score [4] | z-score [5] | z-score [6] | z-score [7] | z-score [8] | z-score [9] | z-score [10] | z-score [11] | z-score [12] | z-score [13] | z-score [14] | z-score [15] | z-score [16] | z-score [17] | z-score [18] | z-score [19] | z-score [20] |
| --- | --- | --- | --- | --- | --- | --- | --- | --- | --- | --- | --- | --- | --- | --- | --- | --- | --- | --- | --- | --- |
| [N-]=[N+]=NCc1ccccc1C[C@@]1(C(=O)N2CCCCC2)N=C(c2ccc(OCCCO)cc2)O[C@@H]1c1ccccc1N=[N+]=[N-] | 0.842 (inactive) | -0.126 | 31.2 (active) | 30.4 (active) | 2.6 (inactive) | 3.27 (inactive) | -0.0417 | 1.2 (inactive) | -0.0332 (inactive) | -1.27 | -0.0222 | 1.03 | 0.471 | -3.11 | -3.21 | 0.821 | 0.636 (inactive) | -1.25 | -1.14 | 0.0861 (inactive) |
| C=CC[C@]12N=C(c3ccc(OCCCO)cc3)O[C@H]1c1ccccc1N(C)C2=O | -0.0028 (inactive) | 1.11 | 31.9 (active) | 31.8 (active) | 4.16 (inactive) | 3.07 (inactive) | 0.289 | -2.49 (inactive) | -0.582 (inactive) | -1.8 | -1.3 | 0.614 | -0.593 | -1.14 | -3.83 | 0.422 | -0.427 (inactive) | -1.17 | 0.203 | -1.12 (inactive) |
| COc1c(C)cc(-c2cc3c(c(Cc4ccccc4)n2)[Si](C(C)C)(C(C)C)OC3)cc1C | -1.01 (inactive) | 0.0004 | 0.613 (inactive) | -0.172 (inactive) | 0.249 (inactive) | 0.189 (inactive) | -0.671 | -0.233 (inactive) | 0.243 (inactive) | 0.152 | -0.983 | -1.44 | 0.269 | -0.418 | -0.0095 | -1 | -0.737 (inactive) | 0.0185 | -0.00287 | -0.124 (inactive) |
| CC(=O)n1cc(C(O)C2C=CC3C(=O)N(Cc4ccccc4)C(=O)C3N2n2cnnc2)c2ccccc21 (stereo not given) | -1.32 (inactive) | -0.0867 | 8.09 (active) | 2.31 (inactive) | 0.927 (inactive) | 1 (inactive) | -0.386 | -0.0716 (inactive) | -0.738 (inactive) | -0.392 | -0.919 | -0.0245 | -0.392 | -1.12 | 0.125 | -1.07 | -0.623 (inactive) | 0.563 | -0.321 | -0.756 (inactive) |
| COC(=O)C(CC#Cc1ccc2c(c1)[C@]1(C(=O)N2)[C@H](C(=O)O)[C@H]2C(=O)O[C@H](c3ccccc3)[C@H](c3ccccc3)N2[C@@H]1c1ccccc1OCCO)C(=O)OC | -1.21 (inactive) | 0.658 | 4.19 (inactive) | 0.487 (inactive) | -5.95 (inactive) | -0.008 (inactive) | 0.029 | 1.37 (inactive) | -1.33 (inactive) | 1.19 | -0.045 | -0.182 | -0.219 | -3.26 | -4.09 | -2.93 | -0.236 (inactive) | -0.441 | -1.98 | -0.327 (inactive) |
| CCOC(=O)[C@H]1C/C=C/C[C@H](C(=O)OCC)C(=O)O[C@H]2[C@@H](OC)O[C@H](CO)[C@@H](OC(=O)CCc3ccccc3)[C@@H]2OC1=O | -0.142 (inactive) | 1.63 | 0.955 (inactive) | 0.175 (inactive) | -0.518 (inactive) | 0.386 (inactive) | -0.0947 | 0.281 (inactive) | 0.273 (inactive) | 0.541 | 0.837 | 0.342 | 0.957 | 0.269 | 0.331 | 0.957 | 0.352 (inactive) | 0.655 | -0.533 | -0.553 (inactive) |
| Cc1ccc(S[C@]2(C(=O)NCC(C)C)CC(=O)N(Cc3ccccc3Cl)[C@@H]2c2ccc(CO)cc2I)cc1 | -0.455 (inactive) | 0.258 | 3.05 (inactive) | 0.592 (inactive) | 1.24 (inactive) | 0.254 (inactive) | 0.464 | 2.55 (inactive) | -0.402 (inactive) | 1.52 | -0.0583 | -0.201 | -0.752 | -1.94 | -1.67 | -0.0983 | -0.559 (inactive) | -0.788 | -1.75 | 0.622 (inactive) |
| COc1ccccc1CN1C(=O)c2ccccc2[C@](Cc2ccccc2I)(C(=O)NC(C)C)[C@@H]1c1ccc(CO)cc1 | 0.646 (inactive) | 0.0494 | 4.1 (inactive) | 0.644 (inactive) | 0.632 (inactive) | 0.621 (inactive) | 0.0569 | -2.12 (inactive) | 0.143 (inactive) | -2.1 | 0.312 | 0.771 | -0.185 | -1.38 | -2.99 | 1.63 | -0.0467 (inactive) | -0.507 | -1.82 | -0.306 (inactive) |
